# Screening results: PubChem BioAssay, National Center for Advancing Translational Sciences (NCATS)
# Compounds with a hit are over-represented: about 11% of the library has one in this group of screens.
# AmpC no deterg = inhibitors of E. coli AmpC beta-lactamase without detergent. AID 485341. AmpC nitrocefin hydrolysis, absorbance 480 nm, 0.0001% Triton. P00811. Potency, µM (top dose mostly 57.1 µM), most hits filed as inhibitors. 330,000 tested, 0.52% active; further: nearly all actives have a fitted effect of over 20% in size
# Target sequence (P00811 whole entry, looked up): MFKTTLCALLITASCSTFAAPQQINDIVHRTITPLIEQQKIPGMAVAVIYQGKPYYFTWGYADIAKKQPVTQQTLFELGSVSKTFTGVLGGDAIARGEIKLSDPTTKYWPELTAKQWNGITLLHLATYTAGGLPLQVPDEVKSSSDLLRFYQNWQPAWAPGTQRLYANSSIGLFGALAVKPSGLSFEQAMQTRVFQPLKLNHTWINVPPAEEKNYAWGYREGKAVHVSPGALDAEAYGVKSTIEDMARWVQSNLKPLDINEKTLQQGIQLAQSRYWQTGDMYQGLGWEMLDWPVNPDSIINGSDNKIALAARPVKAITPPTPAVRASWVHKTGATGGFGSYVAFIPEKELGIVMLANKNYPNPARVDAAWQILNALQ
#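 20 mM phosphate pH 7.0 + 0.01% (detergent screen) or 0.0001% Triton X-100; 5.3 nM AmpC reagent; cpd preinc 15 min RT; nitrocefin (800 uM stock) to start; A480 q20 s × 4 min; Activity was normalised to no-enzyme and no-compound control wells.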
# Pf growth 96h = P. falciparum growth inhibition at 96 hour, primary screen for plastid delayed-death inhibitors; P. falciparum luciferase reporter growth, 96 h; Potency, µM (doses to about 28.7 µM), hits mostly inhibitors; 320,000 tested, 6.9% active; AID 504834
#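 P. falciparum expressing integrated firefly luciferase grown in erythrocytes (2% hematocrit, 0.05% parasitemia final) with compounds for 96 hours at 37 C, 5% CO2. Growth inhibition read as loss of luminescence after adding luciferase detection reagent.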
# AMA1 RON2 block = disrupts binding of P. falciparum AMA1 to RON2. AlphaScreen AMA1-biotinylated RON2 peptide binding. Potency, µM (top dose mostly 58.2 µM), most hits filed as inhibitors. 360,000 tested, 0.2% active. AID 720542; further: nearly all actives have a fitted effect of over 45% in size
#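 AMA1 (3D7) with his tag at 25 nM final met compounds first, then biotinylated RON2 peptide at 25 nM; detection used donor plus acceptor beads, 10 µg/mL apiece, read by AlphaScreen after 30 min at room temperature.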
# AmpC inh detg = AmpC beta-lactamase inhibition with detergent present; P00811; 370,000 tested, 0.041% active; Potency, µM (series often up to 114 µM), usual class: inhibitors; AID 485294; AmpC hydrolysis of nitrocefin, absorbance 480 nm, 0.01% Triton; further: nearly all actives have a fitted effect of over 25% in size
#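 20 mM phosphate pH 7.0 + 0.01% (detergent screen) or 0.0001% Triton X-100; 5.3 nM AmpC reagent; cpd preinc 15 min RT; nitrocefin (800 uM stock) to start; A480 q20 s × 4 min; Activity was normalised to no-enzyme and no-compound control wells.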
# Pf growth 48h = P. falciparum growth inhibition at 48 hours (one generation) | Potency, µM (series often up to 28.7 µM), actives largely listed as inhibitors | 310,000 tested, 5.9% active | P. falciparum luciferase growth in erythrocytes, 48 h
#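 Firefly luciferase activity from engineered P. falciparum reports growth; inhibitors lower the luminescent signal. Cultures contained 2% hematocrit erythrocytes at 0.1% final parasitemia.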
# HCV inhibitor = blocks hepatitis C virus; 340,000 tested, 3.4% active; Huh7.5.1 HCVcc-Cre infection, luciferase reporter, 44 h; Potency, µM (doses to about 41.8 µM), usual class: inhibitors
#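 After 44 h co-culture of compound, cells and HCVcc-Cre (~0.5 moi), substrate is added for 15 min at room temperature and luciferase measured over 15 sec. Cells were seeded at 1,000/well and pre-cultured 4 h.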
# Numbers stand for hits; . = inactive; ? = inconclusive; / = no result given; [ ] = another dose, or the depositor's remark. The call rests on the fitted dose curve; in most records, active means well fitted curve in the direction sought with a large enough effect; inconclusive means small, poorly fitted or top-dose-only effect, or another doubt; inactive means no such curve, though single readings can be large; an effect the other way counts as inactive or inconclusive.
SMILES,AmpC no deterg,Pf growth 96h,AMA1 RON2 block,AmpC inh detg,Pf growth 48h,HCV inhibitor
O=C(O)c1ccc(N=Cc2c(O)[nH]c(=O)[nH]c2=O)cc1,.,.,.,.,.,.
Cc1ccc(C)c(N2CCN(C(=O)c3ccc4nc(-c5ccco5)c(-c5ccco5)nc4c3)CC2)c1,.,.,.,.,?,?
COc1ccccc1CCC(=O)Nc1ccc2c(c1)CN(Cc1ccc(CO)o1)CC2,.,?,.,?,13µM,.
COc1ccc(CCNC(=O)CCc2c(C)nc3c4cccnc4nn3c2C)cc1OC,/,/,/,.,/,/
CCc1ccccc1N(C)C(=O)C1CCCN(c2ncnc3c2nc2n3CCCCC2)C1 (stereo not drawn),/,/,/,.,/,/
COn1c2c(c3c4no[n+]([O-])c4ccc31)CCCC2,.,.,.,.,/,?
O=S(=O)(NC1CCCC1)OCC(Cl)(Cl)Cl,.,.,.,.,.,0.316µM
CCn1c(NCc2ccc(OC)c(OC)c2)nc2ccccc21,/,/,/,.,/,/
Cc1cc2oc(=O)cc(-c3cc4ccccc4o3)c2cc1OC(=O)N(C)C,.,?,.,.,?,5.01µM
Cc1ccc(-c2c3c(=O)n(C)c(=O)n(C)c3c3c(C(F)(F)F)nc4ccccc4n23)cc1,/,/,/,.,/,/
CCOc1ccccc1NC(=O)C1CCN(S(=O)(=O)c2cc(Br)cc3c2N(C(C)=O)CC3)CC1,/,/,/,.,/,/
O=C1N=C(N2CCCC2)S/C1=C\c1ccccc1,.,?,.,?,14.7µM,.
O=C1NC(c2ccc3c(c2)OCO3)Oc2ccccc21 (stereo not drawn),.,5.2µM,.,.,.,/
CCC(C)NC(=O)c1cc2c(Cl)nc3ccc(C)cc3c2s1 (stereo not drawn),/,/,/,.,/,/
CCCN1C[C@H](CSC)C[C@@H]2c3cccc4[nH]cc(c34)C[C@H]21,.,10.4µM,.,.,?,.
COc1ccccc1/C=C/C(=O)NC(=S)N(C)C1CCCCC1,.,.,.,.,?,.
CCOC(=O)c1ccc(Nc2ccc(C(C)=O)cc2)cc1,/,/,.,/,/,/
COc1ccc(NC(=O)[C@H](CCS(C)(=O)=O)N2Cc3ccccc3C2=O)c(OC)c1,.,9.3µM,.,.,/,.
COC(=O)C1=C(c2ccc(F)cc2OCc2ccccc2)C[C@@H]2CC[C@H]1N2C(=O)NCc1cccc(F)c1,.,?,.,.,2.3µM,?
COc1ccc(OC)c(NC(=O)CC2SC(=Nc3ccccc3)N(CCc3ccccn3)C2=O)c1 (stereo not drawn),.,4.7µM,.,?,15µM,.
COC(=O)C1=C(c2ccc(OC(F)(F)F)cc2)C[C@@H]2CC[C@H]1N2C(=O)NCC1CC1,.,?,.,.,?,?
CCn1cc(C(=O)O)c(=O)c2cnc(N3CCN(C(=S)Nc4ccccc4)CC3)nc21,.,?,.,.,0.117µM,.
O=C(NCc1ccc2[nH]c3c(c2c1)CCCC3)c1ccc(S(=O)(=O)N2CCCC2)cc1,.,13µM,.,.,.,?
Cc1cc(C)c(-c2csc(NC(=O)C3=COCCO3)n2)c(C)c1,.,?,.,.,9.3µM,?
CCc1nnc2c(N3CCN(c4cc(Cl)ccc4C)CC3)nc3ccccc3n12,/,/,/,.,/,/
SMILES,AmpC no deterg,Pf growth 96h,AMA1 RON2 block,AmpC inh detg,Pf growth 48h,HCV inhibitor
O=C(O)c1ccc2c(c1)C1C(Cl)C(Sc3ccccc3[N+](=O)[O-])CC1C(c1cccc([N+](=O)[O-])c1)N2 (stereo not drawn),18µM,.,.,.,.,.
COC(=O)C1=C(c2ccc(F)cc2OCc2ccccc2)C[C@@H]2CC[C@H]1N2C(=O)N1CCC(O)CC1,.,?,.,.,12µM,.
CC(=Cc1ccccc1)C=C1SC(=S)N(CCCC(=O)Nc2ccc(C(=O)O)cc2)C1=O,/,/,.,/,/,/
CC(=O)n1cc(-c2ccncc2)c2ccccc21,.,?,.,?,?,10µM
Cc1cc(O)c(C(C)C)cc1NC(=O)c1ccc(Cl)cc1,.,?,.,?,?,?
O=C(CSc1nnc2c(Cl)cc(C(F)(F)F)cn12)NCc1ccc(F)cc1,.,8.28µM,.,.,?,.
CCOC(=O)Cc1ccc(NC(=O)c2cccc([N+](=O)[O-])c2)cc1,.,.,.,.,.,.
CC(=O)c1ccc(NC(=O)c2nc(-c3ccccc3)n(-c3ccc(Cl)cc3)n2)cc1,/,/,/,.,/,/
CCCNC(=O)c1ccc2c(c1)ncn2-c1ccccc1OC,.,.,.,.,?,.
O=C(CC1C(=O)N(c2ccc(F)cc2)C(=O)N1Cc1ccc2c(c1)OCO2)Nc1ccc(F)cc1 (stereo not drawn),/,/,/,.,/,/
Cc1ccc(Cl)cc1NC(=O)Cn1cc2c(n1)CCCC2,.,2.1µM,.,?,/,.
CN(C)C(=O)c1ccc(-n2cnc3ccccc3c2=O)cc1,.,12µM,.,.,.[5.75 µM],.
Cc1nc(N2CCN(S(=O)(=O)c3ccccc3C#N)CC2)c2c(-c3ccccc3)csc2n1,.,?,.,.,10µM,8.9µM
COc1ccc(OCC(=O)NCC2(N3CCN(C)CC3)CCCCC2)cc1,/,/,/,.,/,/
Cc1ccccc1CNC(=O)Cn1ncn2nc(-c3cccs3)cc2c1=O,/,/,/,.,/,/
CN(C)CCNC(=O)c1onc(CSc2ccc(F)c(F)c2)c1C(=O)NCCN(C)C,.,6.57µM,.,.,8.28µM,12.6µM
O=C(O)CCCN1C(=O)/C(=C\c2ccco2)SC1=S,.,2.94µM,.,.,.,.
O=C(c1cc2cc(Br)ccc2[nH]1)N1CCC2(CC1)OCCO2,.,?,.,.,?,.
Cc1ccc(-c2cc(C(F)(F)F)n3nc(C(=O)Nc4sc5c(c4C#N)CCC(C)C5)cc3n2)cc1 (stereo not drawn),/,/,/,.,/,/
CCCCC(=NCCc1c(C)[nH]c2ccccc12)C1=C(O)CC(c2ccccc2)CC1=O (stereo not drawn),.,?,.,.,9.3µM,?
COc1ccc(-c2cc(C(=O)Nc3cc(OC)cc(C(=O)Nc4cccc(C(F)(F)F)c4)c3)[nH]n2)cc1,28µM,1.3µM,.,.,1.9µM,.
CCN(CC)C(=O)N[C@@H]1C[C@@H]2c3cccc4[nH]cc(c34)C[C@H]2N(C)C1,/,.,/,/,?,/
